PLK1 PBD inh – blocks phosphopeptide binding to human PLK1 polo-box domain | P53350 | Plk1 PBD binding of FITC phosphopeptide, fluorescence polarization | Potency, µM, inactives show max response, negative = inhibition, hits mostly inhibitors | 360,000 compounds, 2.8% hits; also: series mostly up to about 57 µM; % is scaled to controls: 0 for no effect and ±100 for the full control effect; nearly all actives have a fitted effect of over 65% in size
JMJD2A Tudor – JMJD2A Tudor domain (human) inhibition; AlphaScreen JMJD2A-Tudor / H3K4me3 peptide binding; 390,000 compounds, 4.4% hits; Potency, µM (highest dose often 114 µM), inactives show at the highest dose activity change, negative = inhibition, usual class: inhibitors; O75164; also: % is scaled to controls: 0 for no effect and ±100 for the full control effect; nearly all actives have a fitted effect of over 50% in size
BAZ2B block – BAZ2B (human) inhibition. 360,000 compounds, 4.4% hits. AID 504333. AlphaScreen BAZ2B-H3K14Ac peptide displacement. Potency, µM (highest dose often 114 µM), for the others: top-dose activity change, negative = inhibition, hits mostly inhibitors. Q9UIF8; also: % is scaled to controls: 0 for no effect and ±100 for the full control effect; nearly all actives have a fitted effect of over 60% in size
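BAZ2B 50 nM plus b-H3(5-23)K14Ac 50 nM, PBS pH 7.4/0.01% Tween-20, 30 min RT; compound added (max 110 uM), 30 min RT; streptavidin donor/Ni-chelate acceptor beads 10 ug/mL final, 20 min dark; AlphaScreen read.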
HP1b binding inh – blocks HP1-beta chromodomain binding to methylated histone tails; P83916; AlphaScreen HP1-beta / biotin-H3K9me3 peptide binding; Potency, µM (series often up to 114 µM), inactives show at the highest dose activity change, negative = inhibition, usual class: inhibitors; 390,000 compounds, 0.56% hits; AID 540317; also: nearly all actives have a fitted effect of over 70% in size
Target sequence (P83916 whole entry, looked up): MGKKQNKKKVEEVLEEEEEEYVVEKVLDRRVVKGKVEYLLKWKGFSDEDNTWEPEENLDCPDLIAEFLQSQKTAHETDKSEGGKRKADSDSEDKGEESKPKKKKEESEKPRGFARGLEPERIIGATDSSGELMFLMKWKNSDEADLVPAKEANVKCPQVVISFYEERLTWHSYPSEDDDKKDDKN
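HP1-beta protein (50 nM final) preincubated 30 min at room temperature with biotinylated H3(1-18)K9me3 peptide (50 nM) in PBS pH 7.4, 0.01% Tween-20, then compound added for 30 min. AlphaScreen streptavidin donor/nickel chelate acceptor beads (10 ug/mL final), 30 min dark, luminescence read.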
VDR inh – inhibitors of human vitamin D receptor. P11473. VDR-SRC2-3 peptide fluorescence polarization, 2 h. 400,000 compounds, 0.93% hits. Potency, µM, for inactives: max response, negative = inhibition, most hits filed as inhibitors; also: % is scaled to controls: 0 for no effect and ±100 for the full control effect
Target sequence (P11473 whole entry, looked up): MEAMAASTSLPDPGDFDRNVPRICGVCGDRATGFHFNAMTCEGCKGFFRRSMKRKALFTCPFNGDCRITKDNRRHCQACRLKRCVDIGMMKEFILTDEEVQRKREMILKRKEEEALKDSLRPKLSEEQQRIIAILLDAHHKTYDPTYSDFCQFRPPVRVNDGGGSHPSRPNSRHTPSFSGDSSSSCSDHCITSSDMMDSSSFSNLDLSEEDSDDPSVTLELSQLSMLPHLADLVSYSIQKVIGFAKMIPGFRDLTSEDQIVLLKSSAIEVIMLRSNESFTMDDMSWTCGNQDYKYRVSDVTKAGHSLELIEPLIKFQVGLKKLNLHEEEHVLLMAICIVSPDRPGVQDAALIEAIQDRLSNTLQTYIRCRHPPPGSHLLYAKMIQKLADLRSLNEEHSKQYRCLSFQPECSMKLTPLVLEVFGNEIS
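Compounds are added to VDR with labelled SRC2-3 coactivator peptide and held 2 h at room temperature. Inhibition of the VDR–peptide interaction is then read as a change in fluorescence polarization.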
L3MBTL1 inh – blocks human L3MBTL1 | AlphaScreen L3MBTL1–H3K9me1 peptide binding | Potency, µM (doses to about 57.1 µM), without a hit: at the highest dose activity, negative = inhibition, hits mostly inhibitors | 230,000 compounds, 0.66% hits | AID 485360; also: % is scaled to controls: 0 for no effect and ±100 for the full control effect; nearly all actives have a fitted effect of over 60% in size
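Displacement of a biotinylated histone H3(1-15) peptide monomethylated at Lys9 (75 nM) from L3MBTL1 (50 nM) was measured by AlphaScreen after a 30 min room-temperature compound incubation; cefsulodin titration served as intraplate control.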
* hit, by the source's call; u = inconclusive; x = not tested or not shown; [ ] = dose if it differs, or a comment. Most compounds without a hit are left out; they make up all but 6.9% or so of the library. Calls follow the shape of the dose curve; as a rule, active = well fitted curve in the direction sought with a large enough effect; inconclusive = small, poorly fitted or top-dose-only effect, or another doubt; inactive = no such curve, though single readings can be large; an effect the other way counts as inactive or inconclusive. Potency is read from the fitted curve at half-maximal effect.

SMILES | PLK1 PBD inh | JMJD2A Tudor | BAZ2B block | HP1b binding inh | VDR inh | L3MBTL1 inh
CC1=C(C(=O)OC2CCCCCC2)C(c2cccc(F)c2F)CC(=O)N1 (stereo not drawn) | x | -5% | 6% | 20% | -24% | x
COc1ccc(-n2cc(C(=O)Nc3ccccc3C#N)c3ccccc3c2=O)cc1 | x | -28% | -24% | 30% | 10% | x
COc1cccc(CNC(=O)CCNC(=O)N2CCn3c2nc2ccccc23)c1 | -9% | -22% | -11% | 47% | 5% | x
COc1ccccc1NC(=O)N(C)C[C@@H]1OCc2cnnn2CCCC(=O)N([C@@H](C)CO)C[C@H]1C | -9% | x | x | x | x | x
C=CCn1c(-c2ccncc2)n[nH]c1=S | -7% | 16µM* | u | 36% | 4% | -1%
COc1ccc(NS(=O)(=O)c2ccc3[nH]c4c(c3c2)CCCCC4)cc1 | x | 32µM* | 2%[57.1 µM] | u | 4% | x
CCOc1ccc(NC(=O)CN2C(=O)C3CCCN3C2=O)cc1 (stereo not drawn) | 24µM* | u | 4% | 9% | -29% | 0%
CC(C)(C)OC(=O)N1CCC(c2c(C(=O)NCCN3CCC(Cc4ccccc4)CC3)cnn2-c2ccc(F)cc2)CC1 | x | -33% | -4%[57.1 µM] | 26% | 1% | x
Cc1cc(C)c(C(=O)CN2C(=O)NC3(CCCCCC3)C2=O)cc1C | -16% | -17% | -8% | -19% | 3% | x
CCN(CC)S(=O)(=O)c1ccc(NC2=NS(=O)(=O)c3ccccc32)cc1 | 1% | -5% | u | 33% | 9% | x
COc1ccc(S(=O)(=O)N(Cc2cccnc2)Cc2cc3ccccc3[nH]c2=O)cc1 | 27µM* | u | -22% | 2% | -23% | x
CN(C)c1ccc(N/C(=N\S(=O)(=O)c2cccs2)c2ccccc2)cc1 | 1% | 45µM* | 45µM* | u | -16% | u
CCN=c1scc(-c2ccco2)n1/N=C/c1ccc(O)cc1 | -10% | 56µM* | 50µM* | u | -17% | x
Cc1ccccc1OCC(=O)NC(=S)Nc1ccc2c3c(cccc13)CC2 | 3µM* | -29%[11.4 µM] | 11% | -2% | -25% | x
Clc1ccccc1-c1nnc2sc(-c3ccncc3)nn12 | 27µM* | u | 2% | 17% | u | x
COc1cccc(N(CC(=O)Nc2ccccc2C)S(C)(=O)=O)c1 | -6% | -3% | 8% | 22% | -1% | 7%
O=C(O)c1ccc(N2CCCS2(=O)=O)cc1 | -7% | -15% | 2% | 22% | 5% | x
CC(C)CCN(Cc1ccco1)S(=O)(=O)c1ccc(-c2ccc(=O)[nH]n2)s1 | -15% | -18% | -7% | 15% | -10% | x
N#Cc1ccc(N2CCOCC2)c([N+](=O)[O-])c1 | 15µM* | u | -6% | -15% | u | -24%
Cc1ccc(S(=O)(=O)Nn2c(C)nnc2-n2nc(C)cc2C)cc1 | -9% | 50µM* | 71µM* | 5% | -1% | -1%
COc1ccc(C(=O)N2CCC3(CC2)CCN(C(c2ccccc2)c2ccccc2)CC3)cc1 | x | x | x | x | -18% | x
CN(C)/C=C1\SC(=S)N(c2ccc(F)cc2)C1=O | u | -19% | -28% | -25% | -13% | x
Cc1ccc(NC(=S)NCCc2c[nH]c3ccccc23)c(C)c1 | 3% | u | 35µM* | -9% | -7% | -27%
Cn1nc(C(=O)NCc2ccccn2)c2ccccc2c1=O | -6% | 22µM* | u | 16% | 33% | -2%
COc1cccc(Nc2ncc3nc(-c4cn(C)c5ccccc45)c(=O)n(C[C@H]4CCCO4)c3n2)c1 | x | x | x | x | 4% | x
SMILES | PLK1 PBD inh | JMJD2A Tudor | BAZ2B block | HP1b binding inh | VDR inh | L3MBTL1 inh
COC(=O)C1=C(C)NC(C)=C(C(=O)OCCCN2CCC(c3ccccc3)(c3ccccc3)CC2)[C@H]1c1cccc([N+](=O)[O-])c1 | x | x | x | x | -1% | x
O=C(Cc1ccsc1)Nc1cc(F)ccc1F | -3% | 2% | 2% | 30% | -3% | x
CC(C)(C)c1cc(-c2n[nH]c(=S)n2-c2ccccc2F)n[nH]1 | -11% | 10µM* | -30% | 14% | -10% | -5%
O=C1OCC/C1=C\OCCCO/C=C1\CCOC1=O | -7% | -2% | -1% | 43% | -14% | x
O=C(CN1CCOCC1)Nc1cc(C(F)(F)F)ccc1Cl | 21µM* | u | 6% | -13% | u | u
CC(=O)Nc1ccc(NC(=O)CSc2nc(N)c(NC(=O)c3ccco3)c(=O)[nH]2)cc1 | -11% | -15% | 50µM* | 14% | 2% | x
CN(C(=O)CCc1ccccc1F)C1CCCN(Cc2ccccc2F)C1 (stereo not drawn) | 3.4µM* | 10µM* | 2% | -4% | 35µM* | -8%[2.29 µM]
Cc1ccc(NC(=O)N2CCc3c([nH]c4ccccc34)C2c2ccccc2F)c(Cl)c1 (stereo not drawn) | x | -32% | -37% | 14% | 12% | x
Cc1ccc(NC(=O)CC2OC(=O)c3ccccc32)cc1S(=O)(=O)N1CCCCCC1 (stereo not drawn) | 1% | -16% | 0% | 27% | 2% | -4%
Cc1ccc(S(=O)(=O)Nc2ccc3nc(-c4cccn4C)[nH]c3c2)cc1 | -3% | 16µM* | 40µM* | 45µM* | -8% | u
CC1(C)CC(=O)C(N=Nc2cccc([N+](=O)[O-])c2)=C(O)C1 | -10% | u | u | -21% | -4% | -9%
CCN(C(=O)c1cccn(Cc2ccccc2C)c1=O)c1ccccc1 | x | 0% | 3% | 33%[57 µM] | -1% | x
CCN(CC)c1ccc(NC(=O)C2CC(=O)N(Cc3ccccc3)C2)cc1 (stereo not drawn) | -21% | 56µM* | 45µM* | u | -12% | 32µM*
Cc1cc(/C=C(/C#N)C(=O)O)c(C)n1-c1cccc2ccccc12 | u | -33% | u | -22% | -2% | x
O=C(NC1CCCCCC1)C(=S)NCc1ccccc1 | 21µM* | 50% | -5% | 7% | u | 40%
O=[N+]([O-])c1ccc(-c2cnc(SCc3ccccc3Cl)[nH]2)cc1 | 4% | u | 32µM* | u | 4% | -25%
CC1(OC(=O)c2ccco2)C(=O)C=C2C=C(c3ccsc3)OC=C2C1=O (stereo not drawn) | x | x | x | x | -20% | x
COc1ccc(NC(=O)Cn2nnc(C(=O)NCc3ccc4c(c3)OCO4)c2N)c(OC)c1 | 21µM* | 28µM* | -4% | 11% | -29% | x
COc1ccc(-c2cc(C(=O)NCCc3ccc(OC)c(OC)c3)c3ccccc3n2)cc1 | x | -13% | -2% | 19% | 3% | x
O=C(O)C/C(=C\c1cccc(NC(=O)c2ccccc2Cl)c1)c1nc2ccccc2s1 | 27µM* | 35µM* | 79µM* | -1% | -26% | x
COc1ccc(CCNC(=O)CSc2nn(-c3ccccc3)c(=S)s2)cc1 | -4% | 2% | -11% | 33% | -4% | x

High-throughput results as filed in PubChem.
